# The list is not random: actives were taken first. Their share in the collection is about 2.7%.
# Neddylation inh: inhibitors of cullin neddylation, primary screen, biochemical, TR-FRET, uHTS, NAE and Ubc12 | NEDD8-conjugating enzyme Ubc12 (Homo sapiens) + NEDD8-activating enzyme E1 regulatory … | calls only at 25 µM | hit rate 0.58% among 360,000; in the data active means inhibition above about 36%
# PfG6PD inh: PfG6PD enzyme inhibitors, primary screen, biochemical, fluorescence intensity, uHTS; glucose-6-phosphate dehydrogenase-6-phosphogluconolactonase (Plasmodium falciparum 3D7); PfGluPho enzyme, NADPH resazurin-diaphorase fluorescence; inhibition, % at 20 µM; hit rate 0.78% among 350,000; AID 504690, 2011;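 active means inhibition reaching at least a set limit at 20 µM in the primary screen, cut at about 59% in these data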;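 further: 0% = DMSO wells with substrate and 100% = DMSO wells lacking glucose-6-phosphate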
# KLK7 zymogen act: proKLK7 zymogen activators, primary screen, biochemical, fluorescence intensity | purified proKLK7, EDANS-DABCYL substrate fluorescence; 100% is mature enzyme control, 0% vehicle | activation, % at 7 µM | hit rate 0.9% among 370,000 | AID 652039, 2013;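 active means activation above the mean of all tested compounds plus 3 SD, computed per campaign excluding outliers beyond control limits, cut at about 13% in these data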
# Target sequence (P49862 whole entry, looked up): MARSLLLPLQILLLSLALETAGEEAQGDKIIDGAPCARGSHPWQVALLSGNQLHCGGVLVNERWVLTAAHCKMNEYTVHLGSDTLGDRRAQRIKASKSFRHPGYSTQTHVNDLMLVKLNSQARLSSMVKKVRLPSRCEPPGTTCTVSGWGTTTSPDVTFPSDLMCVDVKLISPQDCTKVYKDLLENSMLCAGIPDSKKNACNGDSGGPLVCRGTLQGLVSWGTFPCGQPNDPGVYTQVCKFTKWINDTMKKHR
# FAS TE block: FAS thioesterase domain inhibitors, primary screen, biochemical, fluorescence intensity, uHTS; recombinant FAS-TE, OMFH fluorogenic substrate, fluorescence endpoint; Fatty acid synthase (Homo sapiens), P49327; hit rate 0.67% among 360,000; inhibition, % at 15 µM;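 active means compounds whose normalised, plate-corrected inhibition of enzyme fluorescence in the single-dose primary screen is 50% or more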;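 further: 0% = DMSO with enzyme and 100% = substrate without enzyme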
# PfGluPho conf: PfG6PD inhibitors, hit retest, confirmation, biochemical, fluorescence intensity, single concentration | AID 504753, 2011 | recombinant PfGluPho, NADPH-diaphorase-resazurin fluorescence | shares compounds with PfG6PD inh | hit rate 34% among 2,400 | inhibition, % at 20 µM;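 active means inhibition of at least 50% at 20 µM in any single replicate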;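 further: 0% = DMSO with substrate and 100% = DMSO lacking glucose-6-phosphate substrate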
# Diaphorase 10uM: diaphorase inhibitors and chemical oxidizers, confirmation, counter-screen for P. falciparum G6PD inhibitor project, biochemical, fluorescence intensity, 10 µM NADPH; shares compounds with PfG6PD inh; diaphorase-coupled resazurin reduction, NADPH 10 uM; inhibition, % at 20 µM; hit rate 39% among 820; AID 504862, 2011;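 active means average inhibition reaching 50% or more with the compound at 20 µM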;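 further: resorufin red fluorescence formed as diaphorase reduces resazurin using NADPH; 0% = DMSO with enzyme and 100% = DMSO without enzyme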
# Diaphorase 30uM: diaphorase inhibitors and chemical oxidizers, confirmation, counter-screen for P. falciparum G6PD inhibitor project, biochemical, fluorescence intensity, 30 µM NADPH; hit rate 29% among 820; Diaphorase/resazurin coupled assay, resorufin fluorescence; shares compounds with PfG6PD inh; inhibition, % at 20 µM;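 active means inhibition averaging 50% or more, tested at 20 µM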;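 further: 0% = DMSO with enzyme and 100% = DMSO wells lacking diaphorase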
# FAS-TE conf: FAS thioesterase domain inhibitors, confirmation, biochemical, fluorescence intensity, single concentration; shares compounds with FAS TE block; recombinant FAS-TE, OMFH fluorogenic substrate; inhibition, % at 15 µM; hit rate 45% among 2,300; AID 624325, 2012;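 active means compounds inhibiting the enzyme by at least 50% at 15 µM in any one of the replicates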;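 further: 0% = enzyme with DMSO only and 100% = wells lacking enzyme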
# Neddyl inh conf: blockade of NEDD8 conjugation to cullin – biochemical, TR-FRET, single concentration, confirmation; calls only at 25 µM; TR-FRET cullin neddylation biochemical assay; shares compounds with Neddylation inh; AID 652217, 2013; hit rate 13% among 1,800; in the data active means inhibition above about 40%;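 further: neddylation substrate is the cullin 1 ring ligase complex with SKP2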
# proKLK7 act conf: proKLK7 zymogen activators, confirmation, biochemical, fluorescence intensity, triplicate; shares compounds with KLK7 zymogen act; purified proKLK7, EDANS-DABCYL substrate fluorescence; scaled: vehicle 0, mature enzyme 100; activation, % at 7 µM; hit rate 68% among 3,200; AID 686949, 2013;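 active means activation, as change over the incubation, above the mean of all tested compounds plus 3 SD, cut at about 13% in these data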
# EDANS-DABCYL int: EDANS-DABCYL substrate optical interference, artefact control for kallikrein-7 zymogen activator project, biochemical, fluorescence intensity, high throughput; no enzyme, 4 h; solvent 0%, active enzyme control 100%; shares compounds with KLK7 zymogen act; hit rate 80% among 3,200; activation, % at 7 µM; AID 686952, 2013;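 active means activation above the all-compound mean plus 3 SD, ignoring values outside control-based bounds, cut at about 4.8% in these data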;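 further: value is the 4 h activation minus the activation read at time zero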
# * = called active by the depositor; i = inactive; . = not tested or not shown; + = active, no number.
SMILES,Neddylation inh,PfG6PD inh,KLK7 zymogen act,FAS TE block,PfGluPho conf,others
CN(C)C=Nc1ccc(Cl)c(Cl)c1,i,-4,0,-3,.,
COC(=O)C1CN(Cc2ccc(OC)cc2)CCS(=O)(=O)N1Cc1cn(Cc2ccc(Cl)cc2)nn1 (stereo not given),.,.,0,.,.,
CN1/C(=N\O)c2cccc3cccc1c23,i,76*,21*,-7,46,proKLK7 act conf=40*;EDANS-DABCYL int=51*
c1cnn2c(-c3ccc4c(c3)CCO4)cnc2c1,.,.,4,-5,.,
c1ccc2c(c1)c1c(c3ccccc32)CN2CCCC2C1 (stereo not given),+,65*,1,-6,-28,Neddyl inh conf=i
Cn1c2ccccc2c(=O)c2ccc(C#Cc3ccc(N)cc3)cc21,i,5,-16,16,.,
CCc1nc2c(OCC(=O)c3ccc(Cl)cc3Cl)cccn2c1N(C=O)Cc1ccc(OC)cc1,i,.,0,18,.,
NC(=O)C1CCN(C2=C(Cl)C(=O)c3ccccc3C2=O)CC1,i,74*,0,52*,43,FAS-TE conf=29
Cc1ccccc1CS(=O)(=O)Cc1ccc(C(=O)Nc2c(C)cccc2C)o1,.,.,0,.,.,
Cc1cccc(-c2nc3ccccc3c(=O)n2NC(=S)N(C)C)c1,i,62*,0,-6,32,
NC(=O)c1sc2nc(N3CCOCC3)c3c(c2c1N)CCCC3,i,66*,21*,2,12,proKLK7 act conf=-1;EDANS-DABCYL int=0
CCCC(=O)OCCNc1cc(Sc2nc3ccccc3[nH]2)c2nonc2c1[N+](=O)[O-],i,65*,0,75*,39,FAS-TE conf=78*
COC(=O)c1cc2ccccc2c(-c2c(OC)c(C(=O)OC)cc3ccccc23)c1OC,+,89*,-4,17,33,Neddyl inh conf=i
Cc1cccc(OCC(=O)N/N=C/c2cc([N+](=O)[O-])ccc2N2CCOCC2)c1,i,118*,0,66*,68*,Diaphorase 10uM=57*;Diaphorase 30uM=59*;FAS-TE conf=57*
CCS(=O)(=O)c1ccc2oc(Nc3ccc(C(C)C)cc3)nc2c1,i,74*,0,52*,43,FAS-TE conf=47*
CC(=O)Nc1cncc(-c2ccccc2F)n1,i,.,0,-1,.,
O=[N+]([O-])c1c(Nc2ccc(O)cc2)cc(Cl)c2nonc12,i,60*,0,60*,23,FAS-TE conf=44*
O=C(NCCN1CCC(Cc2ccccc2)CC1)C1CCCN(S(=O)(=O)c2ccccc2)C1 (stereo not given),.,.,0,.,.,
CCc1ccc(OCC(=O)N/N=C/c2cc([N+](=O)[O-])ccc2N2CCOCC2)cc1,i,96*,0,73*,56*,Diaphorase 10uM=49;Diaphorase 30uM=34;FAS-TE conf=24
CC[n+]1c(/C=C2\C=C(C)CC(C)C2)sc2ccccc21 (stereo not given),i,49,.,-15,.,
Cc1ccc(NC(=O)c2cc(C)n(-c3cccc(C)c3)c2C)cc1,i,82*,0,24,32,
c1ccc2c(c1)CCN(c1nc3cc4c(cc3s1)OCCO4)C2,.,64*,-1,19,18,
CN(Cc1ccccc1)S(=O)(=O)c1cccc(C(=O)OCc2ccccc2)c1,.,.,1,.,.,
Cc1[nH]c2ccccc2c1/C=N/NC(=O)c1cccc(S(=O)(=O)Nc2ccccc2Cl)c1,+,83*,-1,-2,68*,Diaphorase 10uM=65*;Diaphorase 30uM=48;Neddyl inh conf=i
O=C(CCc1ccccc1)N[C@H]1[C@H](OC(=O)c2cnccn2)CCC[C@@]12C(=O)N(Cc1ccccc1)c1ccccc12,.,.,1,.,.,
SMILES,Neddylation inh,PfG6PD inh,KLK7 zymogen act,FAS TE block,PfGluPho conf,others
COc1cccc(/C=N/NC(=O)CSc2cccc3cccnc23)c1,+,69*,-3,1,54*,Diaphorase 10uM=64*;Diaphorase 30uM=41;Neddyl inh conf=i
COc1cc2c(cc1OC)C(=S)NC1(CCCC1)C2,i,-7,1,-6,.,
CN(Cc1ccccc1)S(=O)(=O)c1cccc(C(=O)OCc2ccc(C(F)(F)F)cc2)c1,.,.,0,.,.,
Cc1cccc(C)c1C(O)c1ncc(-c2ccccc2F)[nH]1 (stereo not given),i,.,1,-3,.,
O=C(NNc1ccc([N+](=O)[O-])cc1)Nc1ccccc1,i,74*,1,21,0,
Cc1cc2c(c(=O)o1)[C@@]1(C(=O)N(C)c3ccccc31)C1=C(CCCC1=O)O2,.,.,1,.,.,
COc1ccc(CSc2nnc(SCc3ccccc3)s2)cc1,.,.,0,.,.,
Cc1ccc(-n2c(N)c(S(=O)(=O)c3ccccc3)c3nc4ccccc4nc32)cc1,.,3,-8,13,.,
COc1ccc(Cn2c(=O)c3cccnc3n(Cc3ccc([N+](=O)[O-])cc3)c2=O)cc1,i,-5,0,46,.,
COCCn1c2nc(=O)n(-c3ccccc3)c(=O)c-2nc2ccccc21,i,59*,49*,-134,38,proKLK7 act conf=40*;EDANS-DABCYL int=45*
COc1ccc(C(=O)Nc2sc3c(c2C(=O)O)CC(C)(C)OC3)cc1,+,91*,0,-4,48*,Diaphorase 10uM=40;Diaphorase 30uM=45;Neddyl inh conf=+
CCN1C(=O)CSC1=Nc1ccc(C(=O)O)cc1,i,-17,0,-2,.,
